Results filed as inconclusive are left out. A number with no mark means an inactive call. Active and inactive are the calls of the source. Unless noted, calls come from the whole dose curve; as a rule, active = well fitted inhibition curve with a large enough effect; inconclusive = small, poorly fitted or top-dose-only effect; inactive = no such curve, though single readings can be large or run the other way.

The values that follow come from PubChem BioAssay (NCATS).

The target of the first test is Aldehyde dehydrogenase, mitochondrial (Homo sapiens) (UniProt P05091). As to the kind of experiment: qHTS for Inhibitors of the Aldehyde Dehydrogenase Family (ALDH2) Validation screens (AID 2061302; active = well fitted inhibition curve with a large enough effect; title and protocol of this record describe different tests;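 note: plate controls were DMSO vehicle for no effect and maximal DPI positive control response for full effect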). The note with it: ALDH inhibition qHTS; series mostly up to 42.6 µM; activity change, negative = inhibition: at the top concentration.
With `NC[C@@H]1O[C@H](C23CC4CC(CC(C4)C2)C3)Cc2c1ccc(O)c2O`, the “activity change, negative = inhibition” value is 11.4%.
On the same count and under the same terms, the figure for `Nc1ncnc2c1ncn2C1CCCC1` is -6.81%; for `NC(Cc1ccc(Cl)cc1)C(=O)O` (centres undefined) it is -19.2%; for `C#CCN(C)CCCOc1ccc(Cl)cc1Cl` it is -4.57%.
On the same count and under the same terms, the figure for `OCCN1CCN(CC/C=C2/c3ccccc3Sc3ccc(C(F)(F)F)cc32)CC1` is -5.74%.

Test system in the next test: not listed separately
As to the kind of experiment: BET inhibitor-based combinations targeting novel dependencies in MECOM-rearranged (r) AML: SET-2 cell line (AID 2202231).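 For viability: plate controls were DMSO treated cells for no effect and wells without cells for full effect.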 Note: nearly all actives have a fitted effect of over 35% in size. Note: potency is the fitted concentration of half-maximal effect. The note with it: SET-2 AML cells viability, CellTiter-Glo luminescence, 48 h; viability: active compounds read low, concentration not given here. The essentials:
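Readout: CellTiter-Glo luminescence. Exposure: 48 h, 11 concentrations, 500 cells/well. Metric: AUC and within-line Z-AUC after DMSO/empty-well normalization.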
Background: Cellular ATP, detected with luciferase, serves as a proxy for viable cell number.
Consider `CCCOc1ccc(C(=O)OCCN(CC)CC)cc1N`, for which the viability (usually a read-out of living cells in per cent, often relative to untreated cells) was 101%.
For `Cc1cc2c(C(C)C)c(O)c(O)c(C=O)c2c(O)c1-c1c(C)cc2c(C(C)C)c(O)c(O)c(C=O)c2c1O`, the Potency is 9.34 µM (active).
With `O=C(NCC1CCCCN1)c1cc(OCC(F)(F)F)ccc1OCC(F)(F)F` (centres undefined), the viability was 112%.
Same read-out and setting: the figure for `Cc1coc2c1C(=O)C(=O)c1c-2ccc2c1CCCC2(C)C` is 97.6%.
`CC(=O)N(O)CCCCCNC(=O)CCC(=O)N(O)CCCCCNC(=O)CCC(=O)N(O)CCCCCN`: the Potency is 20.9 µM (active).
The same measure, in the same setting: the figure for `Cc1c(-c2ccc(O)cc2)n(Cc2ccc(OCCN3CCCCCC3)cc2)c2ccc(O)cc12` is 23.5 µM (active).
Consider `COc1ncnc(NS(=O)(=O)c2ccc(N)cc2)c1OC`, for which the viability is 116%.
As to `Clc1ccccc1CN1CCc2sccc2C1`, the viability is 111%.
In the case of `CCCOc1ccc2nc(NC(=O)OC)[nH]c2c1`, the Potency was 0.525 µM (active).
